PubChem BioAssay AID624126 (The Scripps Research Institute Molecular Screening Center, 2012)
Out of some 360,000 compounds screened, about 1,400 (0.39%) were called active. Many of the other results were omitted from the sample, so actives are more common in it than they were. Values without a mark were called inactive.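 The calls were made as follows: active = activation above its plate's cutoff, the mean activation of sample wells plus 3 SD; inactive = the rest.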

What follows are compounds tested against Muscarinic acetylcholine receptor M4 (Homo sapiens) (UniProt P08173) (assay: CHRM4 PAMs potentiating acetylcholine calcium signal – CHO-K1 cells, Fluo-8 calcium fluorescence, primary screen (AID 624126)). Details: CHO-K1 hM4/Gqi5, Fluo-8 calcium fluorescence, ACh EC20; at 3 µM; stronger effect = higher value; 0% = ACh EC20, 100% = maximal ACh.
Sequence of Muscarinic acetylcholine receptor M4 (Homo sapiens) (P08173 whole entry, looked up): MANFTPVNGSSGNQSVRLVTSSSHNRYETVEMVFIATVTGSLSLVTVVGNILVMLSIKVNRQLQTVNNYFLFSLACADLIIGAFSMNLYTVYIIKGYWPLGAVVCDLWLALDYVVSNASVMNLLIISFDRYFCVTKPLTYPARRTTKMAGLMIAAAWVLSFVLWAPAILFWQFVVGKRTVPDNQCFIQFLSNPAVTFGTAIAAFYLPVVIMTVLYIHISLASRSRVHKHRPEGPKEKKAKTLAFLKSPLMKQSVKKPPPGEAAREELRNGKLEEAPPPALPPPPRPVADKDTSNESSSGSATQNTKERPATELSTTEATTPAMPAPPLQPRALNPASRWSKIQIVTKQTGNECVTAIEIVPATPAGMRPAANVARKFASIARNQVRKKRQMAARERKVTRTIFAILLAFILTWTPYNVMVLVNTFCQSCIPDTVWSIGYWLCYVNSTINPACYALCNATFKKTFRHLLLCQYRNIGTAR

Point of comparison: `O=C(Cc1ccc(S(=O)(=O)N2CCOCC2)s1)Nc1ccc(Br)c(C(F)(F)F)c1`, activation -10.2%. Against it:
- CC(C)(C(=O)N1CCC1(C)C(=O)NS(=O)(=O)c1ccc(Br)cc1)c1ccccc1 (stereo unspecified) — higher, 1.17%
- CC(C)c1nc(CNC(=O)CC2C(=O)NCCN2Cc2cccc(F)c2F)cs1 (stereo unspecified) — higher, -2.59%
- Cc1nnc(SC(C(=O)Nc2cc(Cl)cc(Cl)c2)c2ccccc2)[nH]c1=O (stereo unspecified) — higher, -2.22%
- CN(CC(=O)Nc1c(Cl)cccc1Cl)C(=O)c1ccncc1 — higher, 0.17%
- O=C(Nc1c(Cl)cccc1Cl)C1CCC1 — higher, 11.8%
- COC(=O)c1c(NC(=O)COc2ccc(Cl)cc2Cl)sc2c1CC(C)(C)NC2(C)C — higher, 14.6%
- CCOc1ccccc1C1NC(=O)NC(C)=C1C(=O)OCc1ccco1 (stereo unspecified) — higher, -5.48%
- Cc1ccc(C2=CSC3=NS(=O)(=O)CCN23)cc1C — higher, 5.85%
- CCCCOc1ccc(CON(C(C)=O)C(C)=O)cc1Cl — higher, -9.39%
- CCNC(=O)CCc1nc(-c2ccc(C(C)(C)C)cc2)no1 — higher, 1.74%
- O=C(O)C1CCCN1S(=O)(=O)c1ccc2c(c1)CCC2 (stereo unspecified) — higher, -5.21%
- CCCc1cc(=O)[nH]c(SCC(=O)N2C(C)CCCC2C)n1 (stereo unspecified) — higher, 2.48%
- CC(C)Cn1c(N)c(C(=O)COC(=O)CN2C(=O)C3CC=CCC3C2=O)c(=O)n(C)c1=O (stereo unspecified) — higher, -2.93%
- Cc1ccc(SCC2=NNC(=O)C2)cc1 — higher, -0.52%
- O=C(Cn1nc(CNc2ccc(Cl)cc2)[n+]2c1CCCCC2)c1ccc(Cl)cc1 — higher, -0.75%
- Cc1ccccc1NC(=O)NC1(C(=O)N2CCCC2)CCCCC1 — higher, 9.77%
- Cc1ccc(C)c(NC(=O)NNC(=O)c2ccc3ccccc3c2O)c1 — higher, 12.9%
- COc1ccc2c(C)cc3nnnn3c2c1 — higher, 5%
- Cc1cc(=O)oc2c(C(=O)c3ccccc3)c(OCC(N)=O)ccc12 — higher, -2.31%
- Cc1cc(=O)oc2c(C)c(OCC(=O)NCCN3CCOCC3)ccc12 — higher, -1.9%
- C[n+]1cccc(C(=O)O)c1 — higher, -3.7%
- Cc1ccc(C)c(NC2=NCC(=O)N2c2ccc3c(c2)OCCO3)c1 — higher, -2.16%
- Cc1cc(=O)[nH]c(Nc2cccc(Br)c2)n1 — higher, -7.26%
- Cn1cnc2c1c(=O)n(Cc1ccccc1C#N)c(=O)n2C — higher, 1.16%
- O=C(C(NS(=O)(=O)c1cccc2nsnc12)c1ccccc1)N1CCN(c2ccccn2)CC1 (stereo unspecified) — lower, -11.9%
- CCc1cc(C(=O)Nc2nnc(C3CC3)s2)sc1C — higher, 6.5%
- CCc1ccccc1OCC(=O)Nc1nnc(C2CC2)s1 — higher, 2.68%
- O=C(CN1CCSCC1)N/N=C/c1ccc(F)cc1F — higher, 4.64%
- CCN(CC)c1ccc(C(=O)OCC(=O)c2ccco2)cc1 — higher, -1.72%
- Cc1cc(NC(=O)C(C)SCC(=O)Nc2cccc(S(=O)(=O)N3CCCCCC3)c2)no1 (stereo unspecified) — higher, -6.44%
- O=C(CCc1nc(-c2ccccc2)no1)Nc1cccc(C(=O)NC2CC2)c1 — higher, 10.1%
- N#CCSc1ccccc1NC(=O)CN1C(=O)NC(CCc2ccccc2)C1=O (stereo unspecified) — higher, 1.07%
- O=[N+]([O-])c1ccc(N2CCN(S(=O)(=O)c3ccc4ccccc4c3)CC2)cc1NCc1ccco1 — higher, 14%
- O=C(c1ccc(S(=O)(=O)NCc2ccco2)cc1)N1CCN(c2ccccc2)CC1 — higher, 18.3%
- CC(=O)c1ccc(S(=O)(=O)NCCC(=O)N2CCN(c3ccccn3)CC2)cc1 — higher, 2.49%
- Cc1csc(SCC(=O)N(c2ccccc2)C(C)C)n1 — higher, 1.05%
- O=C(CCC(=O)OCC(F)(F)C(F)F)NCc1ccccc1 — higher, -1.61%
- CC1CN(CCCOc2ccccc2-c2ccccc2)CC(C)O1 (stereo unspecified) — higher, -4.17%
- CC1CN(CCOc2ccccc2[N+](=O)[O-])CC(C)O1 (stereo unspecified) — higher, 1.64%
- Cc1cc2c(cc1C)[n+](C)cn2CC(O)COCC1CC=CCC1 (stereo unspecified) — higher, 4.04%
- O=S(=O)(Nc1ncccn1)c1ccc(NS(=O)(=O)c2cccc(Cl)c2Cl)cc1 — higher, 3.83%
- OCCCNc1nccc(-c2cc(Nc3cccc(Cl)c3)ncn2)n1 — higher, 4.57%
- CC(C(=O)NCCc1ccc(S(N)(=O)=O)cc1)N1C(=O)CC(C)(C)Sc2ccccc21 (stereo unspecified) — higher, -2.13%
- CCOC(=O)[C@]12CCCC=C1N(Cc1ccc3c(c1)OCO3)C(=O)[C@H](CC(=O)N1CCN(C(=O)c3ccco3)CC1)C2 — higher, 13.2%
- COC(=O)[C@]12CCCCC=C1N(Cc1ccc3c(c1)OCO3)C(=O)[C@H](CC(=O)NCc1cccs1)C2 — higher, -4.76%
- Cc1[nH]c2c(C(=O)N3CCCC(CCC(=O)NCc4ccccc4F)C3)cccc2c1C (stereo unspecified) — higher, -3.21%
- Cc1nc(CN2CCN(C(=O)CCc3nnc(Cc4c[nH]c5ccccc45)o3)CC2)cs1 — higher, -5.85%
- COc1ccc(N2CCN(C(c3cc4ccc(C)cc4[nH]c3=O)c3nnnn3C3CCCC3)CC2)cc1 (stereo unspecified) — higher, -3.66%
- COCCn1nnnc1C(c1cc2ccc(OC)cc2[nH]c1=O)N1CCc2ccccc2C1 (stereo unspecified) — higher, -1.22%

With `NC(=S)Nc1c(Cl)cccc1Cl` the activation was 43.9% (active).
In the case of `CCCOc1ccc(C2=CSC3=NCCN23)cc1Cl`, the activation was 15.8% (active).
For `CCCc1cc(=O)[nH]c(SCC(=O)c2c(N)n(CC(C)C)c(=O)n(C)c2=O)n1`, the activation was 25.4% (active).
For `CC(=O)c1c(OCC(=O)N(C)C2CCCCC2)ccc2c(C)cc(=O)oc12`, the activation was 21.7% (active).
`Cc1cc(=O)[nH]c(N/N=C/c2ccc3c(c2)OCCO3)n1` was tested, and the activation was 31.5% (active).
With `O=C(Nc1nnc(C2CC2)s1)c1ccccn1` the activation was 28.3% (active).
With `O=C(c1ccccc1)N1CCN(c2ccc([N+](=O)[O-])c(NCc3ccco3)c2)CC1` the activation was 21.4% (active).
For `Cc1cc(C)c(OCCN2CC(C)OC(C)C2)c(Br)c1` (stereo unspecified), the activation was 20.4% (active).
In the case of `NS(=O)(=O)c1cccnc1Nc1cccc(Cl)c1`, the activation was 24.9% (active).
In the case of `CCOC(=O)[C@]12CCCC=C1N(Cc1ccc3c(c1)OCO3)C(=O)[C@H](CC(=O)NCc1cccs1)C2`, the activation was 23.3% (active).
With `CCOc1ccc2[nH]c(=O)c(C(c3nnnn3CCOC)N3CCOCC3)cc2c1` (stereo unspecified) the activation was 33.2% (active).
